Assay [1] is described as follows: antimalarial activity against Dd2 strain (AID 2302;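 active = growth inhibition above 50% at the single 2 µM test dose, taken to imply half-maximal potency below 2 µM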;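 note: 0% = DMSO untreated growth and 100% = chloroquine plus artemisinin killed control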). The note with it: P. falciparum Dd2 in RBCs, LDH growth readout, 72 h; at 2 µM; stronger effect = higher value.
A short description of assay [2]: human hepatoma cell viability loss – ATP luminescence, cytotoxicity control for P. falciparum antimalarial project, primary screen (AID 2303;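 active = inhibition above 50%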;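 note: 0% = DMSO wells and 100% = digitonin-killed cells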). The note with it: HepG2 viability, 24-48 h, at 10 µM, stronger effect = higher value.
Assay [3] deals with L-lactate dehydrogenase (Plasmodium falciparum (isolate CDC / Honduras)) (UniProt Q27743). In words: PfLDH activity inhibition – cell lysate, 3D7 strain, counter-screen for P. falciparum growth inhibition project (AID 2304).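 Note: 0% = vehicle and 100% = reference inhibitor.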 The following applies: P. falciparum 3D7 crude extract, LDH APAD/NBT absorbance; at 2 µM; stronger effect = higher value. On the technique in general: Counterscreens check selectivity or assay interference.

A short description of assay [4]: inhibition of 3D7 malaria parasite growth – strain 3D7 (AID 2306).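 Note: 0% = DMSO wells and 100% = chloroquine plus artemisinin control wells.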 The note with it: P. falciparum 3D7 erythrocytic growth, LDH absorbance, 72 h; at 2 µM; stronger effect = higher value.
Assay [5] addresses Calcium-dependent protein kinase 1 (Plasmodium falciparum (isolate 3D7)) (UniProt P62344). The experiment in a line: PfCDPK1 kinase inhibitors, biochemical, TCAMS library (AID 1159585; cut-off not given, nearly all actives have IC50 up to about 0.98 µM;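 note: inhibitors leave more ATP so luminescence rises with inhibition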). The following applies: recombinant PfCDPK1, Kinase-Glo ATP depletion luminescence. In general terms: Kinase-Glo measures the ATP left after a reaction by luminescence.
In assay [6] the target is Plasmodium falciparum protein kinase 6 (PK6, PF3D7_1337100) (UniProt Q8IDW1). In words: PfPK6 kinase inhibitors, biochemical, TCAMS library (AID 1159586). The note with it: recombinant PfPK6, Kinase-Glo ATP depletion luminescence.
The target in assay [7] is Protein kinase 7 (PK7), Plasmodium falciparum 3D7 (PF3D7_0213400) (UniProt Q7YTF7). In words: inhibition of Plasmodium PK7 catalytic activity – biochemical, TCAMS antimalarial set, Kinase-Glo luminescence (AID 1159587). The note with it: recombinant PfPK7, Kinase-Glo ATP depletion luminescence.
The target of assay [8] is Calcium-dependent protein kinase 4 (Plasmodium falciparum (isolate 3D7)) (UniProt Q8IBS5). In words: PfCDPK4 kinase inhibitors, biochemical, TCAMS library (AID 1159588; cut-off not given, nearly all actives have IC50 up to about 0.91 µM). The note with it: recombinant PfCDPK4, Kinase-Glo ATP depletion luminescence.

Several values for one entry are separate records, joined by “and”; a condition that tells them apart may be missing. Identical values can stand only once. For some assays here: Entries with a potency or affinity are not part of this list. More than one record can exist for a structure, and the calls need not agree. Activity calls are given as the source filed them. Unless noted, the rule behind the calls is not given here.

Plasmodium falciparum protein kinase 6 (PK6, PF3D7_1337100), sequence (Q8IDW1 1-305): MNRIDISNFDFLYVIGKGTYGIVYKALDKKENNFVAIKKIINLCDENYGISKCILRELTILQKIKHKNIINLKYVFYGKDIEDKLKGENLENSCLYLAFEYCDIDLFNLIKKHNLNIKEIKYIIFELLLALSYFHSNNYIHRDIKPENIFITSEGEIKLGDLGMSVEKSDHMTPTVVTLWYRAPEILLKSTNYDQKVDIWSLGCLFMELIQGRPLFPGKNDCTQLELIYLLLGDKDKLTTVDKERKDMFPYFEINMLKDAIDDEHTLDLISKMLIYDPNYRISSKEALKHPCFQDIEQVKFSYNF
Calcium-dependent protein kinase 4 (Plasmodium falciparum (isolate 3D7)), sequence (Q8IBS5 whole entry, looked up): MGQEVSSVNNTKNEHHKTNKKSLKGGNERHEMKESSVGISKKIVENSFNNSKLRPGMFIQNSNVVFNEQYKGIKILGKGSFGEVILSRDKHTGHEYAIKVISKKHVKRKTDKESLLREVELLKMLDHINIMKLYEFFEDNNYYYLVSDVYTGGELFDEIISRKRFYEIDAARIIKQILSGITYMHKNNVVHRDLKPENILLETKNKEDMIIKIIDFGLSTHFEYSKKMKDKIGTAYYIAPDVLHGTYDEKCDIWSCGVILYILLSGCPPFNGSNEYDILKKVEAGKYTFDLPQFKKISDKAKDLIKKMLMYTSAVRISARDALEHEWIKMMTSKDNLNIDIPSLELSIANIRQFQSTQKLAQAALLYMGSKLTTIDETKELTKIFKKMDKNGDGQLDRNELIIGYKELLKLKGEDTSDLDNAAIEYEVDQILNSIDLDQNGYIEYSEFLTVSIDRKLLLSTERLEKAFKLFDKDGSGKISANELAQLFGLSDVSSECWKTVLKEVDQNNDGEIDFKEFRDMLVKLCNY
Calcium-dependent protein kinase 1 (Plasmodium falciparum (isolate 3D7)), sequence (P62344 whole entry, looked up): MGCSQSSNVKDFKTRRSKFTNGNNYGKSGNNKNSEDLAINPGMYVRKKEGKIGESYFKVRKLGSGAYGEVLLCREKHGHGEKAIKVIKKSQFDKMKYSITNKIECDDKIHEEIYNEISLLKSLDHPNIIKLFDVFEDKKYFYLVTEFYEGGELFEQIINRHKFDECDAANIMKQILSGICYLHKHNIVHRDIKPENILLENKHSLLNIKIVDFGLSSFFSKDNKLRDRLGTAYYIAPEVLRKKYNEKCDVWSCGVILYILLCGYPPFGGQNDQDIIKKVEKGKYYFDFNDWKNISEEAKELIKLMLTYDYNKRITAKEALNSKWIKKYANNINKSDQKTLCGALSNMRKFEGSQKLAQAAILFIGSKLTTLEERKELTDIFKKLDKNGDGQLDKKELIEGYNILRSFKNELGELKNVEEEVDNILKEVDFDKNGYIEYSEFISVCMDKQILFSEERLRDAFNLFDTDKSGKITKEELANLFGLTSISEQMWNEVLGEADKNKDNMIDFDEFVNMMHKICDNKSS
Protein kinase 7 (PK7), Plasmodium falciparum 3D7 (PF3D7_0213400), sequence (Q7YTF7 1-343): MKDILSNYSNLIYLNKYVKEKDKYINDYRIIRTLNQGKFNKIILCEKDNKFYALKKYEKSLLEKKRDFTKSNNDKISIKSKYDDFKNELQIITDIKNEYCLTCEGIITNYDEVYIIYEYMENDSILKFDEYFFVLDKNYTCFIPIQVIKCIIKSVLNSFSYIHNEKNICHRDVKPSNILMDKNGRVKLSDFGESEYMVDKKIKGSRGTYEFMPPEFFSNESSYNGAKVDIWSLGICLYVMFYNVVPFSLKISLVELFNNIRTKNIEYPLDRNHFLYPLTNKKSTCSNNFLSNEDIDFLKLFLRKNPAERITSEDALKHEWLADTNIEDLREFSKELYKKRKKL
L-lactate dehydrogenase (Plasmodium falciparum (isolate CDC / Honduras)), sequence (Q27743 whole entry, looked up): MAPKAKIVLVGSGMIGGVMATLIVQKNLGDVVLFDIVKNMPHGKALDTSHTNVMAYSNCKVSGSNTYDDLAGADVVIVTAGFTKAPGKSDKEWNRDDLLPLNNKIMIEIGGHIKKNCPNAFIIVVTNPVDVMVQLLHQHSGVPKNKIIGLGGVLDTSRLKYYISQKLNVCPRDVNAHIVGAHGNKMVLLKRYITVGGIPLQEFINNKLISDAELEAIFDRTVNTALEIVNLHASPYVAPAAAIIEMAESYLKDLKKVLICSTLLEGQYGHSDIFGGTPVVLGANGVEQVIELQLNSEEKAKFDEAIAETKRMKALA

Take `Brc1cnc(NC2=NCCN2)c(Br)c1`: the growth inhibition in assay [1] is -1% (inactive); in assay [4] it was 99% (active). For the same compound, the inhibition (commonly the change of the read-out against control, counted positive when it falls) in assay [2] is -6% (inactive); in assay [3], -3% (inactive). Also, the outcome in assay [5], in assay [6], in assay [7] and in assay [8] was inactive.

Regarding `S=C(Nc1ccccc1Cl)NC1CCC(CN2CCC(c3c[nH]c4ccccc34)CC2)CC1` (stereo unspecified), the results for the growth inhibition in assay [1] and in assay [4] were 12% (inactive) and 90% (active), respectively. Moreover, the inhibition in assay [2] is 31% (inactive); in assay [3] it was 8% (inactive). Moreover, the result in assay [5], in assay [6], in assay [7] and in assay [8] was inactive.

For the compound `CN1[C@@H]2CC[C@H]1c1cc(NC(=O)c3cc(-c4ccc(Cl)cc4)cs3)ccc12`, the growth inhibition in assay [1] was 35% (inactive); in assay [4] it was 90% (active). Further, the inhibition is 62% (active) in assay [2] and -2% (inactive) in assay [3]. Moreover, the outcome in assay [5], in assay [6], in assay [7] and in assay [8] was inactive.

For the compound `Oc1ccccc1CN1CCC(CCOC(c2ccccc2)c2ccc(Cl)cc2)CC1` (stereo unspecified), the growth inhibition is 99% (active) in assay [1] and 97% (active) in assay [4]. The inhibition is 19% (inactive) in assay [2] and -8% (inactive) in assay [3]. The outcome in assay [5], in assay [6], in assay [7] and in assay [8] was inactive.

As for `CCCCCCC(C)(C)c1cc(O)c2c(c1)OC(C)(C)c1ccncc1-2`, the results for the growth inhibition in assay [1] and in assay [4] were 99% (active) and 95% (active), respectively. Further, the inhibition in assay [2] was 4% (inactive); in assay [3], 1% (inactive). In addition, the result in assay [5], in assay [6], in assay [7] and in assay [8] was inactive.

Turning to `O=C(NC1CCN(CCc2c[nH]c3ccc(F)cc23)CC1)c1ncc(-c2ccccc2)[nH]1`, the results for the growth inhibition in assay [1] and in assay [4] were 69% (active) and 102% (active), respectively. In addition, the inhibition was -3% (inactive) in assay [2] and -1% (inactive) in assay [3]. In addition, the result in assay [5], in assay [6], in assay [7] and in assay [8] was inactive.

Regarding `Fc1ccc(N(c2nc(-c3cc(F)cc(C(F)(F)F)c3)cs2)C2CCNCC2)cc1`, the results for the growth inhibition in assay [1] and in assay [4] were 10% (inactive) and 95% (active), respectively. Moreover, the inhibition in assay [2] is 35% (inactive); in assay [3], -3% (inactive). In addition, the result in assay [5], in assay [6], in assay [7] and in assay [8] was inactive.

Consider `CNCCCCCCc1ccc(CC(C)NCC(O)c2cccc(Cl)c2)cc1` (stereo unspecified), for which the growth inhibition is 76% (active) in assay [1] and 94% (active) in assay [4]. Besides, the inhibition in assay [2] is 22% (inactive); in assay [3], 4% (inactive). Also, the outcome in assay [5], in assay [6], in assay [7] and in assay [8] was inactive.

Take `O=C(/C=C/c1ccc(C(F)(F)F)cc1)NC1CCC(CN2CCC(c3c[nH]c4ccccc34)CC2)CC1` (stereo unspecified): the growth inhibition was 97% (active) and 100% (active) in assay [1]; 98% (active) and 101% (active) in assay [4]. Further, the inhibition was 42% (inactive) and 73% (active) in assay [2]; -2% (inactive) and -3% (inactive) in assay [3]. Further, the result in assay [5], in assay [6], in assay [7] and in assay [8] was inactive.

On to `O=C(/C=C/c1ccc(Cl)c(Cl)c1)NC1[C@@H]2CC[C@H]1CC(CN1CCC(c3c[nH]c4ccccc34)CC1)C2` (stereo partly specified), for which the growth inhibition in assay [1] and in assay [4] was 100% (active) throughout. For the same compound, the inhibition in assay [2] is 31% (inactive); in assay [3], -2% (inactive). For the same compound, the outcome in assay [5], in assay [6], in assay [7] and in assay [8] was inactive.

With `O=C(/C=C/c1ccc(Cl)c(Cl)c1)NCC1CCC(CN2CCC(c3c[nH]c4ccccc34)CC2)CC1` (stereo unspecified), the growth inhibition is 93% (active) in assay [1] and 102% (active) in assay [4]. The values for the inhibition in assay [2] and in assay [3] were 54% (active) and 4% (inactive), respectively. Besides, the outcome in assay [5], in assay [6], in assay [7] and in assay [8] was inactive.

As to `O=C(NC1CCC(CN2CCC(c3c[nH]c4ccccc34)CC2)CC1)NC12CC3CC(CC(C3)C1)C2` (stereo unspecified), the growth inhibition is 46% (inactive) in assay [1] and 96% (active) in assay [4]. The inhibition was 37% (inactive) in assay [2] and 7% (inactive) in assay [3]. Also, the outcome in assay [5], in assay [6], in assay [7] and in assay [8] was inactive.

`Cc1cc(O)cc2c(C3CCN(CC4CCC(NC(=O)/C=C/c5ccccc5Cl)CC4)CC3)c[nH]c12` (stereo unspecified): the figures for the growth inhibition in assay [1] and in assay [4] were 84% (active) and 99% (active), respectively. The inhibition is 21% (inactive) in assay [2] and 1% (inactive) in assay [3]. Further, the result in assay [5], in assay [6], in assay [7] and in assay [8] was inactive.

For the compound `CC[C@H]1CN2CC[C@H]1C[C@@H]2[C@@H](O)c1cc(Cl)nc2ccc(OC)cc12`, the growth inhibition in assay [1] was 82% (active); in assay [4], 98% (active). Further, the figures for the inhibition in assay [2] and in assay [3] were -9% (inactive) and -2% (inactive), respectively. In addition, the result in assay [5], in assay [6], in assay [7] and in assay [8] was inactive.

Take `O=C(NC1CCC(CN2CCC(c3c[nH]c4ccccc34)CC2)CC1)c1csc(-c2ccc(C(F)(F)F)cc2Cl)n1` (stereo unspecified): the growth inhibition in assay [1] is 75% (active); in assay [4], 99% (active). The inhibition in assay [2] was 32% (inactive); in assay [3] it was -3% (inactive). The outcome in assay [5], in assay [6], in assay [7] and in assay [8] was inactive.

Regarding `O=C(/C=C/c1cccc(F)c1)NC1CCC(CN2CCC(c3c[nH]c4ccccc34)CC2)CC1` (stereo unspecified), the growth inhibition in assay [1] was 31% (inactive) and 28% (inactive); in assay [4], 98% (active) and 99% (active). In addition, the inhibition in assay [2] is 39% (inactive) and 35% (inactive); in assay [3] it was -1% (inactive) and 0% (inactive). Besides, the outcome in assay [5], in assay [6], in assay [7] and in assay [8] was inactive.

On to `Cc1cc(C(=O)NC2CCN(CC3(c4ccc(Cl)cc4)CCC3)CC2)on1`, for which the growth inhibition was 95% (active) in assay [1] and 98% (active) in assay [4]. In addition, the inhibition was 5% (inactive) in assay [2] and -3% (inactive) in assay [3]. The result in assay [5], in assay [6], in assay [7] and in assay [8] was inactive.

`O=C(NC1CCC(CN2CCC(c3c[nH]c4ccccc34)CC2)CC1)[C@H]1Cc2ccccc2CN1` (stereo partly specified): the figures for the growth inhibition in assay [1] and in assay [4] were 35% (inactive) and 89% (active), respectively. Besides, the inhibition was 29% (inactive) in assay [2] and 3% (inactive) in assay [3]. For the same compound, the outcome in assay [5], in assay [6], in assay [7] and in assay [8] was inactive.

As to `CN1CCC(COC(=O)C(O)(c2ccccc2)c2ccccc2)C1` (stereo unspecified), the figures for the growth inhibition in assay [1] and in assay [4] were 4% (inactive) and 98% (active), respectively. Moreover, the inhibition in assay [2] is 0% (inactive); in assay [3] it was -4% (inactive). In addition, the outcome in assay [5], in assay [6], in assay [7] and in assay [8] was inactive.

`O=C(C=Cc1ccccc1Br)NC1CCC(CN2CCC(c3c[nH]c4ccccc34)CC2)CC1` (stereo unspecified): the growth inhibition in assay [1] was 32% (inactive) and 57% (active); in assay [4], 101% (active) and 102% (active). Moreover, the inhibition is 36% (inactive) and 43% (inactive) in assay [2]; 4% (inactive) in assay [3]. Also, the outcome in assay [5], in assay [6], in assay [7] and in assay [8] was inactive.

With `CO/C(=C\C=C\c1cc2cc(Cl)c(Cl)cc2[nH]1)C(=O)N[C@H]1CN2CCC1CC2`, the growth inhibition in assay [1] was 36% (inactive); in assay [4] it was 82% (active). The inhibition in assay [2] was 43% (inactive); in assay [3] it was -2% (inactive). The result in assay [5], in assay [6], in assay [7] and in assay [8] was inactive.

Consider `CC(=O)Nc1ccc(CN2CCC(N(C)c3ccc(NC(=O)c4cccc(C)c4)cc3)CC2)cc1`, for which the growth inhibition was 50% (active) in assay [1] and 91% (active) in assay [4]. In addition, the inhibition in assay [2] was -7% (inactive); in assay [3], -4% (inactive). Also, the result in assay [5], in assay [6], in assay [7] and in assay [8] was inactive.

The values above are taken from PubChem BioAssay.
